Consider 16 molecules from PubChem BioAssay (EPA / NIEHS).

Read-out in experiment [1]: Human Leukocyte Antigen - DR isotype (HLADR), HLA-DRA (gene 3122)
The experiment in a line: BSK_CASM3C_HLADR: BioMAP Diversity Plus: CASM3C Assay for Human Leukocyte Antigen - DR isotype (HLADR) Biomarker Activity (AID 2283043).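 Also: cell-surface HLA-DR protein level quantified by ELISA.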 The conditions noted are these: primary human coronary artery smooth muscle cells; actives raise or lower the signal.

Read-out in experiment [2]: Macrophage colony-stimulating factor (MCSF), CSF1 (gene 1435)
Put plainly: BSK_CASM3C_MCSF: BioMAP Diversity Plus: CASM3C Assay for Macrophage colony-stimulating factor (MCSF) Biomarker Activity (AID 2283044).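 Also: M-CSF protein amount quantified by ELISA after 24 h exposure.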 The conditions noted are these: primary human coronary artery smooth muscle cells; actives raise or lower the signal.

Read-out in experiment [3]: Low-density lipoprotein receptor (LDLR), LDLR (gene 3949)
Put plainly: BSK_CASM3C_LDLR: BioMAP Diversity Plus: CASM3C Assay for Low-density lipoprotein receptor (LDLR) Biomarker Activity (AID 2283045).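 Also: LDLR protein level on the cell surface quantified by ELISA.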 The conditions noted are these: primary human coronary artery smooth muscle cells; actives raise or lower the signal.

Read-out in experiment [4]: Monocyte Chemoattractant Protein-1 (MCP1), CCL2 (gene 6347)
Put plainly: BSK_CASM3C_MCP1: BioMAP Diversity Plus: CASM3C Assay for Monocyte Chemoattractant Protein-1 (MCP1) Biomarker Activity (AID 2283046).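 Also: MCP-1 level quantified by ELISA 24 h after dosing.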 The conditions noted are these: primary human coronary artery smooth muscle cells; actives raise or lower the signal.

Experiment [5] can be described thus: BSK_CASM3C_Proliferation: Cell Proliferation Assessment in the BioMAP Diversity Plus: CASM3C Assay (AID 2283047).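 Also: sulforhodamine B total protein stain as relative cell number at 560 nm; sub-confluent cells exposed 48 h before staining; fitted both ways against DMSO so gain or loss of cell number.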 Particulars: primary human coronary artery smooth muscle cells.
Read-out in experiment [6]: Monokine induced gamma interferon (MIG), CXCL9 (gene 4283)
The experiment in a line: BSK_CASM3C_MIG: BioMAP Diversity Plus: CASM3C Assay for Monokine induced gamma interferon (MIG) Biomarker Activity (AID 2283048).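 Also: MIG protein level measured by ELISA.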 The conditions noted are these: primary human coronary artery smooth muscle cells; actives raise or lower the signal.

Read-out in experiment [7]: serum amyloid A (SAA), SAA1 (gene 6288)
The experiment in a line: BSK_CASM3C_SAA: BioMAP Diversity Plus: CASM3C Assay for serum amyloid A (SAA) Biomarker Activity (AID 2283049).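 Also: SAA protein level quantified by ELISA.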 Particulars: primary human coronary artery smooth muscle cells; actives raise or lower the signal.

Experiment [8] is described as follows: BSK_CASM3C_SRB: Viability Assessment in the BioMAP Diversity Plus: CASM3C Assay (AID 2283050).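 Also: total protein by SRB staining as cytotoxicity measure in parallel cultures; cells exposed to compound for 24 h.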 Particulars: primary human coronary artery smooth muscle cells.
Read-out in experiment [9]: Thrombomodulin, THBD (gene 7056)
Put plainly: BSK_CASM3C_Thrombomodulin: BioMAP Diversity Plus: CASM3C Assay for Thrombomodulin Biomarker Activity (AID 2283051).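 Also: thrombomodulin protein level measured by ELISA 24 h after dosing.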 Particulars: primary human coronary artery smooth muscle cells; actives raise or lower the signal.

Read-out in experiment [10]: Tissue Factor, F3 (gene 2152)
The experiment in a line: BSK_CASM3C_TissueFactor: BioMAP Diversity Plus: CASM3C Assay for Tissue Factor Biomarker Activity (AID 2283052).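 Also: cell surface tissue factor protein level read by ELISA.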 Particulars: primary human coronary artery smooth muscle cells; actives raise or lower the signal.

SMILES strings stand for the structures. Several values for one entry are separate records, joined by “and”; a condition that tells them apart may be missing. Equal entries are not always repeated. Some compounds were tested as several samples or in several runs, with calls that do not always agree. Activity calls are given as the source filed them. The calls were made as follows: active = hit-call score of the fitted dose curve at least 0.9, where 1 is the maximum; inactive = score below 0.9.

In the case of `O=C(O)c1ccccc1C(c1ccc(O)cc1)c1ccc(O)cc1`, the outcome in [1], in experiment [2], in [3], in experiment [4], in [5] and in experiment [6] was inactive. In addition, the result in experiment [7], in experiment [8], in [9] and in [10] was inactive.

As to `OCCC(F)(F)C(F)(F)C(F)(F)C(F)(F)C(F)(F)C(F)(F)F`, the result in experiment [1], in [2], in [3], in experiment [4], in experiment [5] and in [6] was inactive. Further, the result in experiment [7], in [8], in experiment [9] and in experiment [10] was inactive. Further, the AC50 in experiment [5] was 44.3 µM (active).

As to `NCC(F)(F)C(F)(F)C(F)(F)C(F)(F)C(F)(F)C(F)(F)C(F)(F)F`, the outcome in experiment [1], in experiment [2], in [3], in experiment [4], in [5] and in experiment [6] was inactive. Moreover, the result in [7], in [8], in experiment [9] and in [10] was inactive.

Turning to `COC(=O)CCCCC(=O)OC`, the result in experiment [1], in [2], in [3], in [4], in [5] and in experiment [6] was inactive. The outcome in [7], in experiment [8], in experiment [9] and in experiment [10] was inactive.

Regarding `CCCCCCCCCCCCN1CCCC1=O`, the result in [1], in [2], in experiment [3], in experiment [4], in experiment [6] and in experiment [7] was inactive. In experiment [10], the outcome was inactive. For the same molecule, the AC50 in experiment [5] was 32.7 µM (active); in experiment [8], 27.4 µM (active); in [9], 27.9 µM (active).

As for `ClC1=C(Cl)C(Cl)(Cl)C(Cl)=C1Cl`, the concentration at half-maximal activity (AC50) in experiment [1] is 4.27 µM (active); in experiment [2], 6.59 µM (active); in experiment [3], 5.87 µM (active); in experiment [4], 7.68 µM (active); in [5], 2.76 µM (active); in experiment [6], 7.3 µM (active). Moreover, the AC50 in experiment [7] was 6.33 µM (active); in experiment [8], 7.64 µM (active); in [10], 1.92 µM (active). Moreover, the result in experiment [9] was inactive.

With `CC#C[C@]1(O)CC[C@H]2[C@@H]3CCC4=CC(=O)CCC4=C3[C@@H](c3ccc(N(C)C)cc3)C[C@@]21C`, the outcome in experiment [1], in [2], in experiment [3], in experiment [4], in experiment [6] and in [7] was inactive. For the same molecule, the outcome in experiment [9] and in [10] was inactive. Also, the values for the AC50 in experiment [5] and in experiment [8] were 31.1 µM (active) and 31.8 µM (active), respectively.

Take `CC(C)(C)c1cccc(C(C)(C)C)c1O`: the outcome in experiment [1], in experiment [2], in [3], in [4], in [5] and in experiment [6] was inactive. The outcome in [7], in experiment [8] and in [9] was inactive. In experiment [10], the AC50 is 20 µM (active).

Take `c1ccc2c(c1)ccc1ccccc12`: the outcome in experiment [1], in experiment [2], in experiment [3], in experiment [4], in [5] and in experiment [6] was inactive. The outcome in experiment [7], in [8], in [9] and in experiment [10] was inactive.

Turning to `CC(C)(C)CC(C)(C)c1ccc(O)c(-n2nc3ccccc3n2)c1`, the AC50 in experiment [1] was 15.7 µM (active); in experiment [2] it was 28.8 µM (active); in [3], 20 µM (active); in experiment [5], 29.8 µM (active); in [7], 32.4 µM (active); in experiment [9], 22.7 µM (active). Moreover, the outcome in experiment [4], in [6], in experiment [8] and in experiment [10] was inactive.

On to `CCCCCCCCC(=O)O`, for which the result in experiment [1], in experiment [2], in experiment [3], in experiment [4], in experiment [5] and in experiment [6] was inactive. For the same molecule, the outcome in [7], in experiment [8], in experiment [9] and in experiment [10] was inactive.

For `Cc1oc(-c2ccccc2)nc1CCOc1ccc(C[C@H](Nc2ccccc2C(=O)c2ccccc2)C(=O)O)cc1`, the AC50 in experiment [1] is 34.6 µM (active); in experiment [2], 30.8 µM (active); in experiment [3], 4.87 µM (active); in experiment [4] it was 32.4 µM (active); in experiment [5] it was 31.8 µM (active); in experiment [8], 32.3 µM (active). Also, the result in experiment [6], in [7], in [9] and in [10] was inactive.

As to `CCc1nn(C2CCCCC2)c2cc(C3(C#N)CCC(C(=O)O)CC3)ccc12` (centres undefined), the AC50 in experiment [1] was 4.52 µM (active); in experiment [2], 0.657 µM (active); in experiment [3], 1.47 µM (active); in [4], 7.23 µM (active); in experiment [5], 4.09 µM (active); in experiment [6] it was 13.1 µM (active). In addition, the result in [7], in [8], in [9] and in experiment [10] was inactive.

Consider `C[C@@H]1C[C@H]2[C@@H]3CCC4=CC(=O)C=C[C@]4(C)[C@@]3(F)[C@@H](O)C[C@]2(C)[C@@]1(O)C(=O)COP(=O)(O)O`, for which the outcome in experiment [1], in experiment [3], in [5], in experiment [6], in experiment [8] and in experiment [9] was inactive. Also, the outcome in [10] was inactive. Further, the AC50 is 29.4 nM (active) and 113 nM (active) and 217 nM (active) in experiment [2]; 141 nM (active) and 1.58 µM (active) and 720 nM (active) in experiment [4]; 0.163 µM (active) in experiment [5]; 54.4 nM (active) and 105 nM (active) and 155 nM (active) in experiment [7]; 29.4 nM (active) and 100 nM (active) in experiment [9]; 122 nM (active) and 674 nM (active) in experiment [10].

Consider `NC(=O)N1C(=O)C(C(=O)c2cc(Cl)cs2)c2cc(F)c(Cl)cc21` (centres undefined), for which the AC50 is 14.1 µM (active) in experiment [1], 7.46 µM (active) in experiment [4], 27.4 µM (active) in experiment [5] and 23.8 µM (active) in [8]. Also, the result in [2], in [3], in [6], in [7], in [9] and in experiment [10] was inactive.

In the case of `CC(=O)NC1(c2cccc(F)c2)CCN(CC[C@@]2(c3ccc(Cl)c(Cl)c3)CN(c3ccccc3)C(=O)CO2)CC1`, the AC50 in [1] was 28.2 µM (active); in experiment [3] it was 4.58 µM (active); in experiment [5], 27.3 µM (active); in [8], 23.8 µM (active); in experiment [9], 26.1 µM (active). The result in experiment [2], in experiment [4], in experiment [6], in experiment [7] and in [10] was inactive.

The term AC50 denotes the concentration at which the activity in the assay is half-maximal.
